# In the antibiotic and cytotoxicity screens of Wong et al. (2023):
# The whole screen tested about 39,000 compounds, of which about 1,500 (3.8%) were called active. The sample as a whole holds a higher share of actives than the screen did.
# System: HSkMC (human skeletal muscle cells)
# Experiment: cytotoxicity call (relative viability < 0.9)
# Settings: 10 µM
row,Structure (SMILES),cytotoxicity call
1,COc1cccc(S(=O)(=O)N(C)C[C@@H]2Oc3ncc(-c4cccc(F)c4)cc3C(=O)N([C@H](C)CO)C[C@@H]2C)c1,inactive
2,CN(C)C(=O)C[C@H]1CC[C@@H]2[C@@H](COc3ccc(NS(=O)(=O)c4cccc(F)c4)cc3C(=O)N2C)O1,inactive
3,O=C(C[C@@H]1C[C@H]2c3cc(NC(=O)Nc4ccc(C(F)(F)F)cc4)ccc3O[C@H]2[C@H](CO)O1)NCc1cc(F)ccc1F,inactive
4,CO[C@H]1/C=C\C=C(/C)C(=O)NC2=CC(=O)C(NCCN(C)C)=C(C[C@@H](C)C[C@H](OC)[C@H](O)[C@@H](C)/C=C(\C)[C@@H]1OC(N)=O)C2=O,active
5,CCCC(=O)Nc1ccc2c(c1)OC[C@@H](C)N(C(=O)Cc1ccccn1)C[C@@H](C)[C@H](OC)CN(C)C2=O,inactive
6,CC(C)NC(=O)N(C)C[C@H]1Oc2ccc(NC(=O)C3CCCCC3)cc2C(=O)N([C@H](C)CO)C[C@H]1C,inactive
7,C[C@@H]1CCCCO[C@@H](CN(C)C(=O)Nc2ccccc2)[C@H](C)CN([C@@H](C)CO)C(=O)c2cc(NC(=O)Nc3cccc4ccccc34)ccc2O1,inactive
8,COC(=O)C[C@H]1CC[C@@H]2[C@H](COC[C@@H](O)CN2S(=O)(=O)c2ccc(F)cc2)O1,inactive
9,CC1OC(OC2C(O)CC(OC3C(O)CC(OC4CCC5(C)C(CCC6C5CCC5(C)C(C7=CC(=O)OC7)CCC65O)C4)OC3C)OC2C)CC(O)C1O (stereo unspecified),active
10,CN[C@H]1CC[C@@H](c2ccc(Cl)c(Cl)c2)c2ccccc21,inactive
11,O=C1NCCCc2occc21,inactive
12,COc1ccc(S(=O)(=O)Nc2ccc3c(c2)C(=O)N([C@@H](C)CO)C[C@@H](C)[C@@H](CN(C)C(=O)NC2CCCCC2)OCCCC[C@H](C)O3)cc1,inactive
13,C[C@H]1O[C@@H](OC(=O)[C@]23CCC(C)(C)C[C@H]2C2=CC[C@H]4[C@@]5(C)CC[C@H](O[C@@H]6O[C@H](C(=O)O)[C@@H](O)[C@H](O[C@@H]7OC[C@@H](O)[C@H](O)[C@H]7O)[C@H]6O[C@@H]6O[C@H](CO)[C@H](O)[C@H](O)[C@H]6O)[C@@](C)(C=O)[C@@H]5CC[C@@]4(C)[C@]2(C)C[C@H]3O)[C@H](O[C@H]2O[C@@H](CO)[C@@H](O)[C@@H](O)[C@@H]2O)[C@@H](O)[C@H]1O[C@@H]1O[C@H](C)[C@@H](O[C@H]2OC[C@@H](O)[C@@H](O)[C@@H]2O)[C@H](O)[C@@H]1O,inactive
14,C[C@@H]1CN([C@H](C)CO)C(=O)c2cc(NC(=O)Cc3ccccc3)ccc2O[C@@H]1CN(C)Cc1ccc(Oc2ccccc2)cc1,inactive
15,C[C@H]1CN([C@@H](C)CO)C(=O)c2cc(NS(=O)(=O)c3ccccc3)ccc2O[C@H]1CN(C)Cc1ccc(Oc2ccccc2)cc1,inactive
16,C[C@@H]1CN([C@H](C)CO)C(=O)Cc2cc(NC(=O)C3CCCCC3)ccc2O[C@@H]1CN(C)Cc1ccc(Cl)c(Cl)c1,active
17,COC(=O)C12CC3(C(=O)OC)CC(C(=O)OC)(CC(C(=O)OC)(C1)C3=O)C2=O,inactive
18,COc1ccc(NC(=O)Nc2ccc3c(c2)C(=O)N([C@H](C)CO)C[C@H](C)[C@@H](CN(C)Cc2ccc(C(F)(F)F)cc2)OCCCC[C@H](C)O3)cc1,inactive
19,CCNC(=O)C[C@H]1C=C[C@H](NC(=O)C2CC2)[C@@H](CO)O1,inactive
20,CO[C@H]1/C=C\C=C(/C)C(=O)NC2=CC(=O)C=C(C2=O)[C@H](OC)[C@@H](C)C[C@H](OC)[C@H](O)[C@@H](C)/C=C(\C)[C@@H]1OC(N)=O,inactive
21,O=C(c1cccnc1)N1C[C@H]2[C@@H](c3ccccc31)[C@@H](CO)N2C(=O)CN1CCOCC1,inactive
22,O=C(CCCl)NCCc1ccccc1,inactive
23,COC(=O)c1c2oc(c1C(=O)OC)C(=O)N[C@H](Cc1ccccc1)Cn1cc(nn1)[C@@H](Cc1ccccc1)NC(=O)N[C@H](COC(=O)NCCCCCC(=O)NO)CC2,inactive
24,O=C(CCCCC(=O)N/N=C/c1cc[n+]([O-])cc1)NO,inactive
25,CN1CCC2(CC1)CN(C(=O)CNC(N)=O)CCCN2C,inactive
26,C[C@@H]1CN([C@@H](C)CO)C(=O)c2cccc(NS(C)(=O)=O)c2O[C@@H]1CN(C)S(=O)(=O)c1cccs1,inactive

row,Structure (SMILES),cytotoxicity call
1,CCC(C)C1OC2(CCC1C)CC1CC(CC=C(C)C(OC3CC(OC)C(OC4CC(OC)C(O)C(C)O4)C(C)O3)C(C)C=CC=C3COC4C(O)C(C)=CC(C(=O)O1)C34O)O2 (stereo unspecified),inactive
2,COc1ccc(S(=O)(=O)Nc2ccc3c(c2)CC(=O)N([C@H](C)CO)C[C@H](C)[C@@H](CN(C)Cc2ccc(Oc4ccccc4)cc2)O3)cc1,inactive
3,CON=C1CC2(CC3CC(CC=C(C)CC(C)C=CC=C4COC5C(O)C(C)=CC(C(=O)O3)C45O)O2)OC(C(C)=CC(C)C)C1C (stereo unspecified),active
4,C[C@H](CCC(=O)NCC(=O)NCCS(=O)(=O)O)[C@H]1CC[C@H]2[C@@H]3[C@H](O)C[C@@H]4C[C@H](O)CC[C@]4(C)[C@H]3C[C@H](O)[C@]12C,inactive
5,CCCCCCCCCCCCCCCCOP(=O)([O-])OCC[N+](C)(C)C,inactive
6,C[C@H]1CN([C@@H](C)CO)C(=O)c2cccc(NC(=O)Nc3ccc4c(c3)OCO4)c2O[C@H]1CN(C)Cc1ccc(Oc2ccccc2)cc1,inactive
7,CC1(C(=O)O)CCC2(C)CCC3(C)C(=CC(=O)C4C5(C)CCC(O)C(C)(C)C5CCC43C)C2C1 (stereo unspecified),inactive
8,COC(=O)[C@@]12CC[C@@H](C)[C@@H](C)[C@@H]1C1=CC[C@H]3[C@@]4(C)CC[C@@H](OC(C)=O)C(C)(C)[C@@H]4CC[C@@]3(C)[C@@]1(C)CC2,inactive
9,C[C@@H]1CN([C@H](C)CO)C(=O)Cc2cc(NC(=O)Nc3ccc(F)cc3)ccc2O[C@@H]1CN(C)Cc1ccc(C(F)(F)F)cc1,active
10,C[C@@H]1CN([C@@H](C)CO)C(=O)Cc2cc(NC(=O)CCCCCC(=O)Nc3ccccc3N)ccc2O[C@@H]1CN(C)Cc1ccc(C(F)(F)F)cc1,active
11,c1nc(N2CCOCC2)nc(N2CCOCC2)n1,inactive
12,C[C@@H]1CN([C@H](C)CO)C(=O)Cc2cc(NS(=O)(=O)c3ccc(F)cc3)ccc2O[C@H]1CN(C)Cc1ccc(-c2ccccc2)cc1,active
13,Cn1nnc2c1[C@H](COCC1CC1)CN(C(=O)CS(C)(=O)=O)C2,inactive
14,CCC(=C/[C@H](C)C/C=C/C(C)=C/[C@@H](C)C(=O)[C@@H](C)[C@H](O)[C@@H](C)C/C(C)=C/C(=O)O)/C=C/[C@@H]1OC(=O)C=C[C@@H]1C,active
15,Cc1ccc(S(=O)(=O)Nc2ccc3c(c2)CC(=O)N([C@@H](C)CO)C[C@H](C)[C@H](CN(C)CC2CC2)O3)cc1,inactive
16,CN1CCN(C(=O)C[C@H]2C=C[C@@H](NC(=O)Cc3ccccn3)[C@H](CO)O2)CC1,inactive
17,CNC(=O)c1cccc(S(N)(=O)=O)c1,inactive
18,C[C@H](CO)N1C[C@H](C)[C@H](CN(C)C(=O)Cc2ccccc2)OCCCC[C@H](C)Oc2ccc(NC(=O)Nc3ccc4c(c3)OCO4)cc2C1=O,inactive
19,O=S1(=O)C[C@H](O)[C@@H](N2CCN(CCO)CC2)C1,inactive
20,CC1CCC2(C)C(C=O)=CCCC2C1(C)CC1OC(O)C(=O)C12CO2 (stereo unspecified),inactive
21,COc1cccc(S(=O)(=O)N[C@H]2CC[C@@H](CCn3cc(-c4ccccc4OC)nn3)O[C@@H]2CO)c1,inactive
22,C[C@H]1CN([C@@H](C)CO)C(=O)Cc2cc(NC(=O)C3CC3)ccc2O[C@H]1CN(C)S(=O)(=O)c1ccc(F)cc1,inactive
23,CC(C)NC(=O)N(C)C[C@@H]1OCCCC[C@@H](C)Oc2ccc(NC(=O)Nc3ccc(C(F)(F)F)cc3)cc2C(=O)N([C@@H](C)CO)C[C@@H]1C,inactive
24,COc1ccc2c3c([nH]c2c1)[C@@H](CO)N(Cc1ccc(cc1)Cl)C[C@]13CCN(CC1)Cc1nccs1,inactive
25,COc1cccc(NC(=O)N(C)C[C@@H]2Oc3cc(C#Cc4ccncc4)ccc3S(=O)(=O)N([C@H](C)CO)C[C@@H]2C)c1,inactive
